# Peg3 prom inh: inhibitors of Peg3 promoter. HeLa PEG-Prom luciferase reporter, luminescence, overnight. inhibition, % at 20 µM. actives 1.7% (n = 360,000). AID 588405;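 active = inhibition of at least 50% at 20 µM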
# TRPM1 prom inh: reduces MITF-dependent TRPM1 promoter luciferase signal | SK-MEL-5 TRPM1 promoter luciferase, 24 h | inhibition, % at 12.5 µM | actives 0.83% (n = 330,000);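 active = mean inhibition across replicates of 60% or more, whatever share of single replicates reaches that level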
# CF NFkB block: cystic fibrosis NF-kB activation inhibition. KKLEB NF-kB-GFP reporter, PAF-induced, GFP fluorescence overnight. inhibition, % at 5 µM. actives 0.86% (n = 360,000). AID 588850;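 active = at least 50% inhibition at 5 µM, scaled per plate between neutral and stimulator controls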;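 also: PAF is a Pseudomonas aeruginosa culture filtrate used as stimulus; plate controls were PAF-stimulated DMSO wells for no effect and unstimulated DMSO wells for full effect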
# ABHD5-PLIN5 inh: ABHD5-PLIN5 protein interaction inhibition. actives 0.78% (n = 360,000). Split G. princeps luciferase complementation, luminescence, 4 h. inhibition, % at 4 µM;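 active = inhibition above the mean inhibition across every tested compound plus 3 SD, cut at about 22% in these data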;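 also: 0% = DMSO only wells and the 100% control is not disclosed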
# Target sequence (Q00G26 whole entry, looked up): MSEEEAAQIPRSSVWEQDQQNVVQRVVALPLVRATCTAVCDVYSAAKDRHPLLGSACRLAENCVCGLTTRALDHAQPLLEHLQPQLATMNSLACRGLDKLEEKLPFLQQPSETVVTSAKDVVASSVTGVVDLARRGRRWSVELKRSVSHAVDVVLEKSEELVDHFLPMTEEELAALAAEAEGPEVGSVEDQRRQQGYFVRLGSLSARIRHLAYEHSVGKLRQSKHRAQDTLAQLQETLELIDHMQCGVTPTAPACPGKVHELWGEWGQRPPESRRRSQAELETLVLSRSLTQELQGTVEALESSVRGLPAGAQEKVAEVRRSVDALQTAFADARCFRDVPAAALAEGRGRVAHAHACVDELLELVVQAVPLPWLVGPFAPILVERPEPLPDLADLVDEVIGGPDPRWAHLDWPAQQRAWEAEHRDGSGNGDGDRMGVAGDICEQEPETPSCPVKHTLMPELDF
# Target sequence (Q8WTS1 whole entry, looked up): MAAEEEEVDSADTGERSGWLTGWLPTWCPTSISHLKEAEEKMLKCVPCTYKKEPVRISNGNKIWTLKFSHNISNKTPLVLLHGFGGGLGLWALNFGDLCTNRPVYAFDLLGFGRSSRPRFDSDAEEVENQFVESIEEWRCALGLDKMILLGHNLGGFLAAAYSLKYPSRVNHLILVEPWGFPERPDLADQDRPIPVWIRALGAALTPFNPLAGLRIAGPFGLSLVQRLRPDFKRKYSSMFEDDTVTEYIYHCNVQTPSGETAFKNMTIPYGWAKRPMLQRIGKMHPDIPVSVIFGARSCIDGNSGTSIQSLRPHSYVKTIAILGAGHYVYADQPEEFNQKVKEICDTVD
# KKLEB tox: counter-screen for CF NF-kB inhibitors: cytotoxicity. KKLEB CF airway cells viability, ATPlite luminescence, overnight; stronger effect = lower value; cells stimulated with P. aeruginosa culture filtrate. activity change (cytotoxicity), % at 5 µM. actives 0.36% (n = 360,000). AID 602141;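 active = corrected activity change at or below -50% at 5 µM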
# HIF-2a inh: blocks HIF-2a reporter activity; 786-0 RCC cells HIF-2a reporter, luciferase luminescence, overnight; inhibition, % at 18.8 µM; actives 0.72% (n = 360,000);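 active = inhibition of the luminescence signal of 40% or more relative to plate controls, in a single-dose primary screen at 18.75 µM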
# ABHD5 PLIN5 conf: ABHD5-PLIN5 interaction inhibition, confirmed; shares compounds with ABHD5-PLIN5 inh; biochemical ABHD5-PLIN5 interaction, luminescence; inhibition, % at 4 µM; actives 67% (n = 2,200); AID 651612; in the data active = inhibition above about 23%;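 also: 0% = DMSO vehicle wells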
# HNF4 split-luc: HNF4 split-luciferase signal hit, counter-screen | HNF4 dimerization, luminescence, biochemical | shares compounds with ABHD5-PLIN5 inh | inhibition, % at 4 µM | actives 77% (n = 2,200);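 active = mean inhibition across replicate wells exceeding the computed hit threshold, cut at about 13% in these data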;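 also: light from luciferase halves that rejoin when HNF4 fusion proteins dimerize; 0% = DMSO only wells and the 100% control is not given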
# * = called active by the depositor; . = no result shown; ! = repeats disagree. An excerpt weighted towards active compounds, which were near 3% of everything screened.
SMILES,Peg3 prom inh,TRPM1 prom inh,CF NFkB block,ABHD5-PLIN5 inh,KKLEB tox,HIF-2a inh,ABHD5 PLIN5 conf,HNF4 split-luc
CCOC(=O)C1=C(C)NC(C)=C(C(=O)OCC)C1C(=O)OCC(=O)N(C)C1CCS(=O)(=O)C1 (stereo not given),-3.9,-4.6,31.3,96.0*,-5.4,11.1,5.8,10.3
O=C(O)/C=C/C(=O)c1ccc(O)cc1,4.6,11.6,1.0,86.3*,11.6,-0.4,96.1*,104.4*
N#CCc1nn2c(-c3ccccc3)ccnc2c1C#N,2.7,2.6,-6.2,6.9,7.0,4.5,.,.
COc1cc(CNC(C)(C)CO)cc(Br)c1OCc1ccc(Cl)cc1Cl,90.3*,-14.5,38.7,34.3*,-42.5,1.4,19.6,4.0
COc1ccc(-c2ccc3c(c2)C2CC3CCN2C(=O)C(C)(C)C)cc1 (stereo not given),15.1,-7.6,13.4,-13.0,-3.6,-13.7,.,.
Cc1ccccc1CN1CCN(Cc2cc(=O)c3ccccc3[nH]2)CC1CCO (stereo not given),12.1,24.2,-5.3,1.6,2.1,19.0,.,.
CC(C)CCNC(=O)c1ccc(CSCc2cccc(F)c2)o1,6.0,14.9,10.2,-8.9,2.3,-17.2,.,.
C[C@@H](NCCc1ccc(O)cc1)[C@@H](O)c1ccc(O)cc1,-4.8,-10.1,26.4,0.8,21.3,22.8,.,.
Cc1ccc(S(=O)(=O)N2C[C@@]3(O)Cn4c(=O)ccc(=O)n4C[C@@]3(OC(=O)NCC3CCCCC3)C2)cc1,.,.,.,37.4*,.,-82.9,57.6*,1.6
COc1ccc(OC)c(/C=C/C(=O)c2ccc(Cl)cc2)c1,40.5,0.6,20.0,49.4*,-29.3,-21.3,71.6*,55.1*
C[C@H](NC(=O)c1nc[nH]c1C(=O)N[C@@H](CCCCN)C(=O)OC(C)(C)C)C(=O)OCc1ccccc1,-18.6,-16.7,2.3,1.4,7.6,9.9,.,.
CCCCNS(=O)(=O)CCNCCc1ccccc1,6.5,-10.3,7.0,5.4,-6.5,-5.4,.,.
CCN(CC(=O)Nc1c(F)cccc1F)C(=O)c1cc(S(=O)(=O)N2CCOCC2)ccc1N1CCCC1,31.9,17.8,-5.0,1.6,-5.4,30.4,.,.
O=C(NC1CCCCC1)C(c1ccccc1F)n1c(=O)c(-c2ccco2)nc2ccccc21 (stereo not given),.,.,.,71.6*,.,6.0,85.3*,31.2*
CN(C(=O)c1ccc(NC(=O)Cc2cccc(NC(=O)C3CCN(C(=O)C4CCCCC4)CC3)c2)cc1)C1CCCC1,-1.9,14.5,-20.5,7.0,4.0,11.2,.,.
Cn1cccc1/C=C1\CC(C(C)(C)C)C/C(=C\c2cccn2C)C1=O (stereo not given),11.9,16.1,-89.8,25.5*,0.5,10.3,12.4,25.9*
N#CC1=C(N)SC(N)=C(C#N)C1c1ccnc2ccccc12,0.3,19.4,-7.1,-9.6,2.7,15.5,.,.
O=C(OCC(=O)N1N=C(c2ccc(Cl)cc2)CC1c1ccco1)c1cncc(Br)c1 (stereo not given),-24.1,-5.8,47.7,35.2*,-1.9,-62.9,76.2*,88.6*
Cc1ccccc1Oc1nc2c(C)cccn2c(=O)c1/C=C(\C#N)C(=O)NC1CCS(=O)(=O)C1 (stereo not given),4.5,18.3,-7.7,45.7*,4.1,26.7,62.4*,48.8*
COc1ccc(C=CC(=O)c2ccc(OC)c(OC)c2O)cc1OC,-0.6,-10.9,-54.3,45.8*,-0.7,-1.4,55.1*,43.6*
Cc1ccc(C2Nc3ccc4ccccc4c3C3=C2C(=O)CC(C)(C)C3)o1 (stereo not given),-100.6,-11.1,16.6,29.6*,-9.7,-261.2,4.1,7.3

# Screening data from PubChem BioAssay.
